The panel holds about 83,000 compounds, 20% with a hit somewhere; the sample as a whole holds those more often.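 Interpretation: 100, growth as untreated; towards 0, rising growth inhibition; 0, no net growth; 0 to -100, cell death. Compounds scoring below 10 were considered active.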 Values without a mark were called inactive. Calls of active or inactive are those of the source.
Assays:
Assay in all cases: NCI-60 one-dose screen, 48 h (100 = growth as untreated, 0 = no growth, -100 = all killed)
Conditions in all cases: 10 µM unless noted
[1] = tested on: NCI-H23 lung
[2] = tested on: NCI-H226 lung
[3] = tested on: NCI-H322M lung
[4] = tested on: NCI-H460 lung
[5] = tested on: HOP-92 NSCLC
[6] = tested on: NCI-H522 lung
[7] = tested on: A549/ATCC NSCLC
[8] = tested on: 786-0 renal
[9] = tested on: COLO 205 colon
[10] = tested on: HOP-62 NSCLC

Row | Structure (SMILES) | growth [1] | growth [2] | growth [3] | growth [4] | growth [5] | growth [6] | growth [7] | growth [8] | growth [9] | growth [10]
1 | ClCc1cccc(CSc2ncnc3c2ncn3Cc2cccc(CCl)c2)c1 | 33.9% | -54.8% (active) | 101% | 36.7% | 99.3% | -69.8% (active) | 88.7% | 13% | 26.3% | –
2 | CN=C1C=C/C(=N/N=c2/ccn(O)cc2C)C=C1C | 90% | 103% | 113% | 111% | 85.7% | 77.9% | 88.8% | 89.3% | 138% | –
3 | CCCCCCCCCCCCCC(=S)NCCCC[C@H](NC(=O)OCc1ccccc1)C(=O)Nc1ccccc1 | 37.2% | 60.8% | 95.2% | 45.5% | 19.8% | 27.6% | 49.3% | 48.8% | 55.6% | –
4 | COc1ccc(-n2nc(C(=O)NCC(=O)Nc3nc4cc(OC)ccc4s3)c3ccccc3c2=O)cc1 | 19.5% | -11.1% (active) | 31.4% | 1.04% (active) | -34.9% (active) | -9.83% (active) | 0.477% (active) | 20.4% | – | –
5 | CSC1=NC(=Nc2c(C)cccc2C)C2(CCC(C(C)(C)C)CC2)N1c1ccc(Cl)cc1 (centres undefined) | 48.6% | 48.6% | 64.8% | 16% | 62.7% | 48.2% | 30.5% | 51.1% | 40.8% | –
6 | C[C@]12CCc3nc(Nc4ccc(O)cc4)sc3C1=CC[C@@H]1[C@@H]2CC[C@]2(C)/C(=N/NC(N)=S)CC[C@@H]12 | 1.05% (active) | 55.4% | 4.16% (active) | -72% (active) | -19.3% (active) | -55.2% (active) | -26.7% (active) | -73.6% (active) | -40.5% (active) | –
7 | NC(=Nc1ccccc1)SCCCSC(N)=Nc1ccccc1 | 92.6% | 93.6% | 81.8% | 100% | 41.6% | 69.2% | 89.5% | 102% | 78.7% | –
8 | Oc1ccc(CCCCCCc2ccc(O)cc2)cc1 | 59.5% | 101% | 92% | 46.4% | 64% | 56.6% | 47.6% | 14.2% | 103% | –
9 | Cc1ccc(Nc2nc(NCCO)c3ccccc3n2)cc1C | 15.8% | 1.03% (active) | 55.5% | -2.08% (active) | 89.7% | -21% (active) | 13.6% | 29% | -65.7% (active) | –
10 | O=C(CN1CCN(c2ccccc2)CC1)N1CCN(c2nnc(-c3ccc(Cl)cc3)c(-c3ccc(Cl)cc3)n2)CC1 | 82.3% | 68% | 89.9% | 47.9% | 71.3% | 59.7% | 54.8% | 40.1% | 51% | –
11 | COc1ccc(/C=C2\CCCC3=C2N=C2SC(C)=NN2C3c2ccc(OC)c(OC)c2)cc1OC (centres undefined) | 35.5% | 31% | 27.9% | 19.1% | 37.2% | 35.8% | 20.1% | 53% | 22.2% | –
12 | Oc1ccc(Nc2ncnc3c2sc2ncccc23)cc1 | 11.2% | 42.6% | 47% | 9.18% (active) | 28.5% | 33.6% | 26.9% | 12.5% | 36% | –
13 | CCCCCCCCCCCCCCCCS(=O)(=O)Nc1cc(C(=O)NN)cc(C(=O)NN)c1 | 99.1% | 73.1% | 56.9% | 95.6% | 92.2% | 78.4% | 91.8% | 96.2% | 83.2% | –
14 | Cn1nc(C(F)(F)F)cc1-c1cc(Cl)c(OCc2ccc(Cl)cc2)c(-c2ccc(Cl)c(C(F)(F)F)c2)c1O | 4.69% (active) | -13.3% (active) | 9.05% (active) | 0.354% (active) | -25.8% (active) | 1.3% (active) | 13.2% | -4.08% (active) | -78.6% (active) | –
15 | COc1cc2cc(C(=O)Nc3ccccc3)c(N)nc2cc1OC | 77.6% | 65.2% | 44.1% | -40.2% (active) | -11.4% (active) | -65.3% (active) | 15.3% | 21.2% | -93.3% (active) | –
16 | COc1cc(/C=C/c2ccc3c(Br)cc(Br)c(O)c3n2)ccc1O | 36.9% | 67.7% | 40.5% | 3.91% (active) | 16.6% | -38.2% (active) | 14.2% | 32.6% | 58% | –
17 | C[C@@H]1C[C@H](N)C[C@H](c2ccncc2NC(=O)c2ccc(F)c(-c3c(F)cccc3F)n2)C1 | 73.3% | 53.6% | 71% | 62.5% | 10.4% | 46.4% | 48.7% | 56.1% | -33.4% (active) | –
18 | CN1CCN(Cc2ccc(NC(=O)c3cncc(C#Cc4ncc5ccccn45)c3)cc2C(F)(F)F)CC1 | 9.22% (active) | -8.28% (active) | 33.3% | 5.79% (active) | -1.18% (active) | 18.4% | 7.74% (active) | 3.06% (active) | – | –
19 | CCCCn1c(-c2ccc(F)cc2)nc2cc(OC)c(OC)cc2c1=O | 101% | 93.8% | 78% | 112% | 66.1% | 93.7% | 19.7% | – | 121% | –
20 | Fc1ccc2nc(-c3ccc(-c4noc(-c5ccc(Cl)cc5)n4)cc3)[nH]c2c1 | 104% | 97.1% | 107% | 103% | 105% | 87.1% | 100% | 86.5% | 116% | –
21 | CCCCN(CCCC)CCC(=O)c1ccc(OC)c2ccccc12 | – | 95.7% | 104% | 109% | -13.7% (active) | 90.6% | 80.1% | 65.5% | 60.1% | –
22 | O=C(CS)OCC(COC(=O)CS)(COC(=O)CS)COC(=O)CS | – | 98.1% | 58.3% | 75.2% | 108% | 76.4% | 93.9% | 103% | 105% | 105%
23 | CC(=O)OC1Oc2cc(C)c(C)cc2-c2oc(=O)c(-c3cc4ccccc4oc3=O)cc21 (centres undefined) | – | 124% | 126% | 108% | 88.3% | 82.9% | 113% | 79.7% | 121% | 109%
24 | COC(=O)/C=C/c1cc(OC(C)=O)c2c(c1)[C@@H](C(=O)OC)[C@H](c1ccc(OC(C)=O)c(OC(C)=O)c1)O2 | – | -7.97% (active) | 60% | 11.4% | 12.9% | -25.3% (active) | 20.6% | 21.5% | 47.1% | 24%
25 | O=C(Cn1nncc1CN1C(=O)CSC1=O)Nc1ccc(F)cc1 | – | 95.7% | 102% | 103% | 104% | 93.5% | 102% | 102% | 107% | 97.2%
26 | C/C=C(\C)C(C(=O)NC1CCCCC1)N(C(=O)C1CCc2cc(F)ccc2O1)c1ccc([N+](=O)[O-])cc1 (centres undefined) | – | 72.5% | 92.8% | 82.5% | 92.6% | 81.9% | 79.1% | 90.1% | 98.7% | 87.3%
27 | OC(c1cc2c(Cl)cc(Cl)cc2c2cc(C(F)(F)F)ccc12)C1CCCCN1 (centres undefined) | – | -66% (active) | -69.7% (active) | -73.6% (active) | -88.8% (active) | -83.9% (active) | -80.9% (active) | -67.6% (active) | -88.3% (active) | -90% (active)
